ERp5 inh = inhibitors of ERp5-driven insulin aggregation, primary screen, biochemical, turbidity, absorbance 650 nm, single point | 90 min | AID 651711, 2012 | hit rate 0.05% among 350,000 | inhibition, % at 9.99 µM;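 active means mean replicate inhibition above about 25%, with every replicate also reaching it, limit read from the data, passing the limit was not always enough; inconclusive means only one of those two criteria met; inactive means neither criterion met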
PDI turbidity = inhibitors of human PDI, primary screen, biochemical, turbidity, single point, plate reader; inhibition, % at 10 µM; hit rate 0.052% among 350,000; Protein disulfide-isomerase (Homo sapiens), P07237; AID 588391, 2011; PDI insulin aggregation turbidity, A650, 90 min;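 active means mean inhibition across replicates of 30% or more, whatever share of single replicates reach that level; inconclusive means mean inhibition below 30% while every single replicate reaches 30%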
MLL AF4-AF9 inh = inhibitors of AF4 peptide binding to AF9, primary screen, biochemical, AlphaScreen, biotin-AF4 peptide, FLAG-AF9, single point. Protein AF-9 (Homo sapiens), P42568. inhibition, % at 10 µM. hit rate 0.47% among 350,000. AID 651704, 2012;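 active means every replicate reaching a set inhibition limit, whatever the replicate mean, cut at about 25% in these data; inconclusive means mean inhibition reaches that limit but some replicates miss it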;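 further: 0% = plate neutral control median and 100% = total signal loss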
DENV2 CPE rescue = inhibitors of DENV2 cytopathic effect, primary screen, cell-based, plate reader, single concentration; DENV2-infected cells, cytopathic effect rescue; AID 651640, 2012; CPE inhibition, % at 9.99 µM; hit rate 1.7% among 350,000; in the data active means CPE inhibition above about 20%, passing the limit was not always enough; inconclusive means no clear call, values can overlap the other calls; tested in BHK-21 cells;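 further: 0% = median of neutral control wells and 100% = median of positive control wells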
ERAP1 HTS inh = human ERAP1 aminopeptidase inhibitors, primary screen, biochemical, single point, plate reader | Endoplasmic reticulum aminopeptidase 1 (Homo sapiens), Q9NZ08 | recombinant ERAP1, Leu-AMC fluorescence, 60 min | inhibition, % at 10.7 µM | hit rate 0.15% among 340,000 | AID 652197, 2013;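 active means mean replicate inhibition of at least 30%, or all replicates individually reaching that 30% level; inactive means mean below 30% and not every replicate reaching it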;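 further: 0% = neutral control wells and 100% = L-leucinethiol positive control wells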
The depositor's hits bear a star; ? = inconclusive; / = no result given. Shown are actives, neighbours in structure and some others; about 1.8% of the full set was active somewhere.

SMILES	ERp5 inh	PDI turbidity	MLL AF4-AF9 inh	DENV2 CPE rescue	ERAP1 HTS inh
COc1ccc2c3c(n(C)c2c1)[C@H](CO)NCC31CN(C(=O)Nc2ccc(F)cc2F)C1	-1	/	16	20	2
O=C(C[C@@H]1C[C@H]2c3cc(NC(=O)c4cccnc4)ccc3O[C@H]2[C@@H](CO)O1)NC1CCCC1	-4	/	-1	18	-12
C[C@@H]1CN([C@H](C)CO)C(=O)Cc2cc(NC(=O)CCCCCC(=O)Nc3ccccc3N)ccc2O[C@@H]1CN(C)S(C)(=O)=O	11	/	0	91*	0
CC(=O)N(C)C[C@@H]1[C@H](c2ccc(-c3ccc(F)cc3)cc2)[C@H](CO)N1C(C)=O	4	/	-4	1	-4
COCC(=O)N1[C@H](CO)[C@H](c2ccccc2)C12CN(C(=O)Nc1ccccc1F)C2	0	/	-4	36*	-1
O=C(Nc1ccc(F)cc1)N1CC(=O)N2[C@H](CO)[C@H](c3ccc(Br)cc3)[C@H]2C1	5	/	-4	0	0
COc1ccc(NC(=O)N(C)C[C@@H]2Oc3ccc(NC(=O)Nc4ccc(F)cc4)cc3CC(=O)N([C@@H](C)CO)C[C@@H]2C)cc1	79*	/	0	50*	4
CC(C)N(C(=O)[C@H]1C[C@H](CC(=O)NCCCN(C)C)C(=O)N2CCc3c([nH]c4cc(CCC(=O)N(C)C)ccc34)[C@]12C)C(C)C	0	17	-1	11	-4
O=C(C[C@@H]1CC[C@H]2[C@@H](COC[C@H](O)CN2Cc2nccs2)O1)NCc1ccccc1Cl	1	/	0	-1	2
O=C(c1ccccc1)N1CCN(C(=O)c2ccc3c(c2)OCO3)CC1	4	-4	-7	-6	-2
C[C@@H]1CCCCO[C@@H](CN(C)S(=O)(=O)c2ccc(F)cc2)[C@H](C)CN([C@H](C)CO)C(=O)c2cc(NC(=O)Nc3ccc(C(F)(F)F)cc3)ccc2O1	-3	/	-2	-4	-2
CC(C)NC(=O)N[C@@H]1CC[C@@H](CCNS(=O)(=O)c2ccc(F)cc2)O[C@H]1CO	1	/	-2	11	1
C[C@@H]1CN([C@@H](C)CO)C(=O)c2cc(NC(=O)C3CC3)ccc2O[C@@H]1CN(C)Cc1ccc(Oc2ccccc2)cc1	2	/	9	79*	4
N#Cc1c(NC(=O)c2cccc(S(=O)(=O)Nc3ccc(C(=O)O)cc3)c2)sc2c1CCCC2	6	6	-4	6	43*
Cc1ccc(S(=O)(=O)N2C[C@H](O)COC[C@H]3O[C@H](CC(=O)NCCN4CCCCC4)CC[C@@H]32)cc1	2	/	-1	1	0
Cc1ccc(NC(=O)CN(C)CC(=O)Nc2cccc(F)c2)cc1S(=O)(=O)N1CCCCCC1	1	-3	3	-2	2
Cc1noc(C)c1NC(=O)N(C)C[C@@H]1OCCCC[C@@H](C)Oc2ccc(NC(=O)Nc3cccc4ccccc34)cc2C(=O)N([C@@H](C)CO)C[C@@H]1C	1	/	-1	38*	-2
COc1ccccc1NC(=O)N1CCCCN2[C@H](CO)[C@@H](c3ccc(-c4ccccc4)cc3)[C@@H]2C1	-3	/	-2	0	-3
O=C(CN1CCOCC1)N[C@@H]1CC[C@H](CCNC(=O)Nc2cc(F)ccc2F)O[C@H]1CO	-2	/	6	-11	0
CN(CCCC(=O)O)c1ccc(N=Nc2ccc([N+](=O)[O-])cc2)cc1	-3	6	38*	-3	1
Cn1c(=O)oc2cc(S(=O)(=O)N3CCCC(C(=O)NCCN4CCOCC4)C3)ccc21 (stereo unspecified)	-4	3	4	83*	3
CN1CCN(c2ncnc3c2ncn3[C@H]2CN(Cc3ccc(Cl)cc3)C[C@@H](CO)O2)CC1	9	7	3	35*	19
C[C@@H]1CCCCO[C@@H](CN(C)S(=O)(=O)c2ccc(F)cc2)[C@@H](C)CN([C@@H](C)CO)C(=O)c2cc(NC(=O)Nc3cccc4ccccc34)ccc2O1	-1	/	0	-10	-4
CCN1CCN(CCCNC(=O)c2cc3c(s2)-c2ccccc2OC3)CC1	-4	-1	4	6	54*
Cc1ccc(C(=O)Nc2ccc(N3CCN(C)CC3)cc2)cc1C	1	-1	3	27*	0

From PubChem
